# Assay outcomes as filed in PubChem BioAssay.
# A selection: hits, their analogues and other compounds. The true share with any hit is near 3.6%.
# MITF TRPM1 HTS: activators of MITF-driven TRPM1 promoter activity in SK-MEL-5 cells | activation, % at 12.5 µM | SK-MEL-5 TRPM1-promoter luciferase, 24 h; % of positive control, neutral wells = 0 | AID 588334 | 300,000 compounds, 0.75% hits;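 active means mean activation of at least 80% with every replicate also reaching 80%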
# A3A deaminase: inhibitors of human APOBEC3A DNA deaminase | P31941 | recombinant A3A, FAM/TAMRA ssDNA deamination fluorescence | inhibition, % at 20 µM | 330,000 compounds, 0.41% hits;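 active means at least 40% inhibition at 20 µM here, with at most 30% in a related deaminase screen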
# APOBEC3G inh: APOBEC3G (human) deaminase inhibition. recombinant A3G, ssDNA deamination FAM/TAMRA fluorescence. 330,000 compounds, 0.28% hits. Q9HC16. AID 493012. inhibition, % at 20 µM;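 active means inhibition of at least 40% at 20 µM, with no more than 30% in the related APOBEC3A deaminase screen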
# Target sequence (Q9HC16 whole entry, looked up): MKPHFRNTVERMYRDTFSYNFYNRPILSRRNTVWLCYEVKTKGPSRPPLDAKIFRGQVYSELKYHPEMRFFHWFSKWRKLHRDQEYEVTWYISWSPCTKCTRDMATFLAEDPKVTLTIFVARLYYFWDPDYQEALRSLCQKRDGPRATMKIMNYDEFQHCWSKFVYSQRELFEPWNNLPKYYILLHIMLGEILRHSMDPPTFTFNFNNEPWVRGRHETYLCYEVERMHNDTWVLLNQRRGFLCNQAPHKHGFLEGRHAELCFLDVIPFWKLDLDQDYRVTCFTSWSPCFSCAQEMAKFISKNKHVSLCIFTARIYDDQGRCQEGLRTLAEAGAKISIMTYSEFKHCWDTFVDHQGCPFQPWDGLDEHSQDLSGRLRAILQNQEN
# esBAF inh: SWI/SNF esBAF complex inhibition. reporter increase, % at 12.5 µM. 350,000 compounds, 2% hits. mouse ES cells, Bmi1-luciferase knock-in reporter, 24 h; 100% = twice the neutral-well signal; in the data active means activation above about 40%;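 further: a rise in the Bmi1 reporter signal indicates esBAF inhibition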
# Wnt bcat act: activators of Wnt/beta-catenin signaling | Wnt/beta-catenin reporter cell assay, activator, plate reader | activation, % at 9.35 µM | 300,000 compounds, 1.2% hits | AID 743398; in the data active means activation above about 30%, passing the limit was not always enough
# PHOSPHO1 inh: inhibitors of human PHOSPHO1 phosphatase. Q8TCT1. recombinant PHOSPHO1, absorbance phosphatase assay. inhibition, % at 13.3 µM. 290,000 compounds, 1.1% hits; in the data active means inhibition above about 60%
# Hits are given with their value; 0 = inactive; ? = inconclusive; - = no result shown.
SMILES,MITF TRPM1 HTS,A3A deaminase,APOBEC3G inh,esBAF inh,Wnt bcat act,PHOSPHO1 inh
C[C@H](CO)N1C[C@H](C)[C@@H](CN(C)Cc2ccncc2)Oc2cc(C3=CCCCC3)ccc2S1(=O)=O,-,-,-,0,-,-
Cc1cccc(-n2ncc3c(NC(C)C)ncnc32)c1,0,0,0,0,0,0
CCc1ccc2[nH]c(C(=O)Nc3ccc(Br)c(C)n3)cc2c1,0,0,0,44,0,0
C[C@@H]1CCCCO[C@@H](CN(C)C(=O)c2ccccc2)[C@@H](C)CN([C@@H](C)CO)C(=O)c2cc(NS(=O)(=O)c3cn(C)cn3)ccc2O1,-,-,-,0,-,-
COc1ccc(N2CSC3=C(C#N)C(c4cccs4)CC(=O)N3C2)cc1 (stereo unspecified),-,-,-,0,0,89.4
O=C(CCc1ccccc1)Nc1ccc(F)cc1F,0,0,0,66,0,0
CC(=O)c1ccc(NC(=O)CCc2nnc3ccc(N4CCCC4)nn23)cc1,0,0,0,56.8,0,0
COc1ccc(Cc2nc3ccc(C(=O)NC(C)C)cc3o2)cc1,-,-,-,51,0,-
CO[C@@H]1CN(C)C(=O)c2cc(NS(=O)(=O)CC(F)(F)F)ccc2OC[C@@H](C)NC[C@@H]1C,-,-,-,0,-,-
O=C(OCCOc1ccccc1)c1n[nH]c2ccccc12,106,0,0,?,38,0
N/C(=N\OC(=O)c1ccco1)c1ccccc1,95,0,0,?,36,0
O=C(Nc1ccc2c(c1)OCO2)C1CC(c2ccccc2Cl)=NO1 (stereo unspecified),0,0,0,64,-,0
CC(C)COc1ccc(C(=O)Nc2ncn[nH]2)cc1,0,0,0,44.8,0,0
COc1ccc(-c2cc3nc4ccccc4n3c(N)c2C#N)cc1,113.7,0,0,-,0,0
O=C1NC2(CCCCC2)NN1c1ccccc1,0,0,0,0,-,0
COc1cccc(/C=N/n2c(C3CCCCC3)n[nH]c2=S)c1O,0,0,0,0,0,0
C[C@@H]1CN([C@@H](C)CO)C(=O)c2cc(NS(=O)(=O)c3ccc(Cl)cc3)ccc2O[C@@H]1CN(C)C(=O)Nc1ccc(F)cc1,-,-,-,0,-,-
COC(=O)CCC/C=C1/SCC(NC(=O)c2ccccc2)C1O (stereo unspecified),0,0,0,0,0,0
CN(C)C(=O)C[C@H]1C[C@H]2c3cc(NC(=O)Nc4ccc(F)cc4)ccc3O[C@H]2[C@@H](CO)O1,-,-,-,0,-,-
Oc1ccccc1C=NNC(=S)NC1CC2C=CC1C2 (stereo unspecified),-,-,-,70,0,-
Cn1ncc2c(Nc3ccc(Cl)c(Cl)c3)ncnc21,0,0,0,0,0,0
COc1ccc(NC(=O)/C=C/c2ccc(Br)o2)cn1,0,0,0,0,0,0
C[C@@H]1CN([C@H](C)CO)C(=O)c2cc(-c3cccc(F)c3)cnc2O[C@H]1CN(C)C(=O)c1cnccn1,-,-,-,0,-,-
Cc1cc(Cl)ccc1OCC(=O)N1CCCCC1,0,0,0,58,-,0
CC(=O)Nc1ccc(NC(=O)/C=C/c2ccc(Cl)cc2)cc1,0,0,0,-,0,0
SMILES,MITF TRPM1 HTS,A3A deaminase,APOBEC3G inh,esBAF inh,Wnt bcat act,PHOSPHO1 inh
Cc1noc(C)c1NC(=O)N(C)C[C@H]1Oc2ccc(NC(=O)Cc3cn(C)c4ccccc34)cc2CC(=O)N([C@@H](C)CO)C[C@@H]1C,-,-,-,0,-,-
CC(/C=N/NC(=O)c1sc(N)nc1C)=C\c1ccccc1,120,0,0,-,?,0
O=C(/C=C/c1ccc(O)cc1)c1ccc(O)cc1O,0,0,0,70,0,0
CCC(C)[C@H](N)c1nnc(SCC(=O)c2ccc(Cl)cc2)o1 (stereo partly specified),0,0,0,0,-,79
COCCNC(=O)C[C@H]1C=C[C@@H](NS(=O)(=O)c2ccc(C)cc2)[C@H](CO)O1,-,-,-,0,-,-
Cc1ccc(NC(=O)Cn2c(C)cc(C)c(C#N)c2=O)c(Cl)c1,0,0,0,-,-,0
CCCC(=O)Nc1ccc2c(c1)C(=O)N(C)[C@@H]1CC[C@H](CC(=O)Nc3ccccc3)O[C@H]1CO2,-,-,-,0,-,-
C[C@@H]1CN([C@@H](C)CO)C(=O)c2cccc(NC(=O)Nc3ccccc3)c2O[C@H]1CN(C)C(=O)Nc1ccc2c(c1)OCO2,-,-,-,61.3,-,-
Cn1cnnc1Sc1nc2ccccc2nc1NS(=O)(=O)c1ccccc1,0,0,0,0,0,62.2
CCCSc1nc2cc(S(=O)(=O)N3CCOCC3)ccc2n1CC,0,0,0,-,0,0
C[C@H]1c2cccc(O)c2C(O)=C2C(=O)C3(O)C(O)=C(C(N)=O)C(=O)[C@@H](N(C)C)[C@@H]3[C@@H](O)[C@@H]21 (stereo partly specified),0,0,0,0,0,-
COc1ccc(/C(N)=N/OC(=O)c2ccc3ccccc3c2)cc1OC,-,-,-,0,0,-
COCCN(C[C@@H]1N[C@@H](CO)[C@@H]1c1ccc(-c2ccc(F)cc2)cc1)C(C)=O,-,-,-,0,-,-
O=C(NC(Cc1ccccc1)C(=O)O)/C(=C/c1ccccc1)NC(=O)c1ccccc1 (stereo unspecified),0,0,0,-,0,0
O=C(NC(=S)Nc1ccc(N2CCCCC2)cc1)c1ccco1,110,0,0,0,0,0
CC(=O)c1c(C)[nH]c(C(=O)COC(=O)Cc2ccccc2F)c1C,-,0,0,56,0,-
COc1cc(OC)cc(C(=O)NC(C(=O)Nc2ccc3c(c2)OCCO3)C(C)C)c1 (stereo unspecified),0,0,0,0,0,-
O=C(Nc1ccn(Cc2ccccc2)n1)c1ccc2c(c1)OCO2,0,0,0,-,0,61.0
Cc1nn(-c2ccccc2)c2sc(C(=O)N3CCOCC3)cc12,0,0,0,44,-,0
COc1cc(CNCCCN2CCOCC2)c(Br)cc1OCC(=O)Nc1ccccc1C,0,0,0,-,0,0
Cc1ccc(Nc2cc(C)nc(-c3ccccc3)n2)cc1,122,0,0,?,?,0
Cc1ccc(S(=O)(=O)N(C)C[C@@H]2Oc3ncc(-c4ccccc4)cc3C(=O)N([C@@H](C)CO)C[C@H]2C)cc1,-,-,-,0,-,-
Cc1nc(N[C@@H](Cc2ccccc2)C(=O)O)c2oc3ccccc3c2n1,0,0,0,-,-,0
